“And” between values parts separate entries of the source, which are not always exact repeats. Equal values may be shown once. In all, about 5,700 compounds went through this assay and about 85 (1%) were called active. Cut-off read from the data, not from the text of the source: active = p53-positive nuclei above about 36% (passing the limit was not always enough); inactive = the rest. What follows is part of a selection rich in actives, with near analogues and random picks from the rest. Where a structure was tested more than once in an assay, its records may differ in their call.
How the values were obtained:
[1] = p53 stabilisation in HPV-positive human cells, imaging, p53-positive nuclei imaging, 24 h, 48 h (AID 1508601); conditions: 24/48 h
[2] = target: Cellular tumor antigen p53 (Homo sapiens) (UniProt P04637); experiment: as above; conditions: 24/48 h, stronger effect = higher value
[3] = measured here: cell number at 24 h, Library stock concentration: 3.33 mM
[4] = measured here: cell number at 48 h, Library stock concentration: 3.33 mM
[5] = Library stock concentration: 3.33 mM
[6] = measured here: p53 positive nuclei at 24 h, Library stock concentration: 3.33 mM
[7] = measured here: cell number at 24 h, Library stock concentration: 10 mM
[8] = measured here: cell number at 48 h, Library stock concentration: 10 mM
[9] = Library stock concentration: 10 mM
[10] = measured here: p53 positive nuclei at 24 h, Library stock concentration: 10 mM
[11] = measured here: cell number at 24 h, concentration not given here
[12] = measured here: cell number at 48 h, concentration not given here
[13] = measured here: p53 positive nuclei at 24 h, concentration not given here

Chain of Cellular tumor antigen p53 (Homo sapiens) (P04637 whole entry, looked up): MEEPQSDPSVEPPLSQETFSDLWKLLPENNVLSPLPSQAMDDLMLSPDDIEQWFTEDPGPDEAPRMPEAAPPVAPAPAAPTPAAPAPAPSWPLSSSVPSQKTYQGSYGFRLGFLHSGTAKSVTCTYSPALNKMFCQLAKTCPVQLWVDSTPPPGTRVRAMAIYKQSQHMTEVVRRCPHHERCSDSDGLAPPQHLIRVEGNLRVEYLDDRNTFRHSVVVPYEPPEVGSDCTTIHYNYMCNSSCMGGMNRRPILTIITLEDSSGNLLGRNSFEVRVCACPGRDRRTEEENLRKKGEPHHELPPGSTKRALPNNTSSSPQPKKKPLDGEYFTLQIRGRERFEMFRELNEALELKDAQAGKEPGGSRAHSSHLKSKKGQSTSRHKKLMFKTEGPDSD

In the case of COc1ccc(F)c(F)c1C(=O)c1cnc(NC2CCN(S(C)(=O)=O)CC2)nc1N, the nuclei count, normalised [1, 3] is reported as 43.7%, the nuclei count, normalised [1, 4] is reported as 27.7% and the p53-positive nuclei, normalised [2, 5] is reported as 67.1% (active). It also gave a p53-positive nuclei, normalised [2, 6] of 73.8%.

Molecule Cc1cc(OCCCS(C)(=O)=O)cc(C)c1-c1cccc(COc2ccc3c(c2)OCC3CC(=O)O)c1 (stereo not given) has a nuclei count, normalised ([1]; measured here: cell number at 24 h, Library stock concentration: 46 uM) of 101%, a nuclei count, normalised ([1]; measured here: cell number at 24 h, Library stock concentration: 278 uM) of 107% and a nuclei count, normalised ([1]; measured here: cell number at 24 h, Library stock concentration: 1.67 mM) of 104%. For the same molecule, the nuclei count, normalised [1, 3] was 125%, the nuclei count, normalised [1, 7] was 103% and the nuclei count, normalised ([1]; measured here: cell number at 48 h, Library stock concentration: 46 uM) was 105%. It also gave a nuclei count, normalised ([1]; measured here: cell number at 48 h, Library stock concentration: 278 uM) of 104%, a nuclei count, normalised ([1]; measured here: cell number at 48 h, Library stock concentration: 1.67 mM) of 104% and a nuclei count, normalised [1, 4] of 119%. The nuclei count, normalised [1, 8] was 103%, the p53-positive nuclei, normalised ([2]; Library stock concentration: 46 uM) was -0.0206% (inactive) and the p53-positive nuclei, normalised ([2]; Library stock concentration: 278 uM) was -0.0568% (inactive). For the same molecule, the p53-positive nuclei, normalised ([2]; Library stock concentration: 1.67 mM) was -0.0557% (inactive), the p53-positive nuclei, normalised [2, 5] was -0.149% (inactive) and the p53-positive nuclei, normalised [2, 9] was 0.322% (inactive). For the same molecule, the p53-positive nuclei, normalised ([2]; measured here: p53 positive nuclei at 24 h, Library stock concentration: 46 uM) was -0.152%, the p53-positive nuclei, normalised ([2]; measured here: p53 positive nuclei at 24 h, Library stock concentration: 278 uM) was 0.151% and the p53-positive nuclei, normalised ([2]; measured here: p53 positive nuclei at 24 h, Library stock concentration: 1.67 mM) was -0.156%. The p53-positive nuclei, normalised [2, 6] was -0.546% and the p53-positive nuclei, normalised [2, 10] was -0.0299%.

With O=C(O)/C=C/CCCCCCCCC(=O)O the nuclei count, normalised [1, 11] was 111%, the nuclei count, normalised [1, 12] was 107% and the p53-positive nuclei, normalised ([2]; concentration not given here) was 0.0752% (inactive). For the same molecule, the p53-positive nuclei, normalised [2, 13] was 0.0107%.

For C=C1C(=O)OC(CCCCCCCC)C1C(=O)O (stereo not given), the nuclei count, normalised ([1]; measured here: cell number at 24 h, Library stock concentration: 500 nM) was 115%, the nuclei count, normalised ([1]; measured here: cell number at 24 h, Library stock concentration: 1.5 uM) was 107% and the nuclei count, normalised ([1]; measured here: cell number at 24 h, Library stock concentration: 4.6 uM) was 111%. The nuclei count, normalised ([1]; measured here: cell number at 24 h, Library stock concentration: 13.7 uM) was 112%, the nuclei count, normalised ([1]; measured here: cell number at 24 h, Library stock concentration: 41 uM) was 108% and the nuclei count, normalised ([1]; measured here: cell number at 24 h, Library stock concentration: 123 uM) was 110%. It also gave a nuclei count, normalised ([1]; measured here: cell number at 24 h, Library stock concentration: 370 uM) of 116%, a nuclei count, normalised ([1]; measured here: cell number at 24 h, Library stock concentration: 1.111 mM) of 116% and a nuclei count, normalised ([1]; measured here: cell number at 24 h, Library stock concentration: 3.333 mM) of 114%. It also gave a nuclei count, normalised [1, 7] of 106%, a nuclei count, normalised ([1]; measured here: cell number at 48 h, Library stock concentration: 500 nM) of 112% and a nuclei count, normalised ([1]; measured here: cell number at 48 h, Library stock concentration: 1.5 uM) of 108%. It also gave a nuclei count, normalised ([1]; measured here: cell number at 48 h, Library stock concentration: 4.6 uM) of 109%, a nuclei count, normalised ([1]; measured here: cell number at 48 h, Library stock concentration: 13.7 uM) of 110% and a nuclei count, normalised ([1]; measured here: cell number at 48 h, Library stock concentration: 41 uM) of 105%. The nuclei count, normalised ([1]; measured here: cell number at 48 h, Library stock concentration: 123 uM) was 108%, the nuclei count, normalised ([1]; measured here: cell number at 48 h, Library stock concentration: 370 uM) was 116% and the nuclei count, normalised ([1]; measured here: cell number at 48 h, Library stock concentration: 1.111 mM) was 114%. The nuclei count, normalised ([1]; measured here: cell number at 48 h, Library stock concentration: 3.333 mM) was 112%, the nuclei count, normalised [1, 8] was 107% and the p53-positive nuclei, normalised ([2]; Library stock concentration: 500 nM) was 0.247% (inactive). For the same molecule, the p53-positive nuclei, normalised ([2]; Library stock concentration: 1.5 uM) was -0.0382% (inactive), the p53-positive nuclei, normalised ([2]; Library stock concentration: 4.6 uM) was -0.0805% (inactive) and the p53-positive nuclei, normalised ([2]; Library stock concentration: 13.7 uM) was -0.0825% (inactive). For the same molecule, the p53-positive nuclei, normalised ([2]; Library stock concentration: 41 uM) was 0.00899% (inactive), the p53-positive nuclei, normalised ([2]; Library stock concentration: 123 uM) was -0.155% (inactive) and the p53-positive nuclei, normalised ([2]; Library stock concentration: 370 uM) was 0.0153% (inactive). The p53-positive nuclei, normalised ([2]; Library stock concentration: 1.111 mM) was -0.0515% (inactive), the p53-positive nuclei, normalised ([2]; Library stock concentration: 3.333 mM) was 0.104% (inactive) and the p53-positive nuclei, normalised [2, 9] was 0.0835% (inactive). The p53-positive nuclei, normalised ([2]; measured here: p53 positive nuclei at 24 h, Library stock concentration: 500 nM) was -0.115%, the p53-positive nuclei, normalised ([2]; measured here: p53 positive nuclei at 24 h, Library stock concentration: 1.5 uM) was 0.12% and the p53-positive nuclei, normalised ([2]; measured here: p53 positive nuclei at 24 h, Library stock concentration: 4.6 uM) was -0.0584%. It also gave a p53-positive nuclei, normalised ([2]; measured here: p53 positive nuclei at 24 h, Library stock concentration: 13.7 uM) of -0.0585%, a p53-positive nuclei, normalised ([2]; measured here: p53 positive nuclei at 24 h, Library stock concentration: 41 uM) of 0.0028% and a p53-positive nuclei, normalised ([2]; measured here: p53 positive nuclei at 24 h, Library stock concentration: 123 uM) of -0.115%. It also gave a p53-positive nuclei, normalised ([2]; measured here: p53 positive nuclei at 24 h, Library stock concentration: 370 uM) of -0.0115%, a p53-positive nuclei, normalised ([2]; measured here: p53 positive nuclei at 24 h, Library stock concentration: 1.111 mM) of 0.0471% and a p53-positive nuclei, normalised ([2]; measured here: p53 positive nuclei at 24 h, Library stock concentration: 3.333 mM) of 0.103%. It also gave a p53-positive nuclei, normalised [2, 10] of -0.112%.

For O=C(CCCCCCC(=O)Nc1ccccc1)NO, the nuclei count, normalised ([1]; measured here: cell number at 24 h, Library stock concentration: 80 uM) was 112%, the nuclei count, normalised ([1]; measured here: cell number at 24 h, Library stock concentration: 400 uM) was 108% and 112% and the nuclei count, normalised ([1]; measured here: cell number at 24 h, Library stock concentration: 2 mM) was 91.7% and 119%. The nuclei count, normalised [1, 3] was 78.1%, the nuclei count, normalised [1, 7] was 48.6% and 60.7% and the nuclei count, normalised [1, 11] was 97.6%. For the same molecule, the nuclei count, normalised ([1]; measured here: cell number at 48 h, Library stock concentration: 80 uM) was 108% and 95.5%, the nuclei count, normalised ([1]; measured here: cell number at 48 h, Library stock concentration: 400 uM) was 95.7% and 94.9% and the nuclei count, normalised ([1]; measured here: cell number at 48 h, Library stock concentration: 2 mM) was 94.4% and 101%. The nuclei count, normalised [1, 4] was 74.5%, the nuclei count, normalised [1, 8] was 30.2% and 39.7% and the nuclei count, normalised [1, 12] was 95.7%. For the same molecule, the p53-positive nuclei, normalised ([2]; Library stock concentration: 80 uM) was 0.114% (inactive) and -0.578% (inactive), the p53-positive nuclei, normalised ([2]; Library stock concentration: 400 uM) was -0.0686% (inactive) and -0.456% (inactive) and the p53-positive nuclei, normalised ([2]; Library stock concentration: 2 mM) was 1.4% (inactive) and -0.595% (inactive). The p53-positive nuclei, normalised [2, 5] was 4.65% (inactive), the p53-positive nuclei, normalised [2, 9] was 53.5% (active) and 27.2% (inactive) and the p53-positive nuclei, normalised ([2]; concentration not given here) was 0.0822% (inactive). For the same molecule, the p53-positive nuclei, normalised ([2]; measured here: p53 positive nuclei at 24 h, Library stock concentration: 80 uM) was 0.178% and -0.162%, the p53-positive nuclei, normalised ([2]; measured here: p53 positive nuclei at 24 h, Library stock concentration: 400 uM) was -0.0144% and -0.0685% and the p53-positive nuclei, normalised ([2]; measured here: p53 positive nuclei at 24 h, Library stock concentration: 2 mM) was 2.42% and 0.0577%. The p53-positive nuclei, normalised [2, 6] was 8.5%, the p53-positive nuclei, normalised [2, 10] was 65.2% and 32.1% and the p53-positive nuclei, normalised [2, 13] was 0.00812%.

In the case of Nc1ccccc1NC(=O)CCCCCCC(=O)Nc1ccccc1, the nuclei count, normalised [1, 11] is reported as 102%, the nuclei count, normalised [1, 12] is reported as 99.7% and the p53-positive nuclei, normalised ([2]; concentration not given here) is reported as -0.185% (inactive). It also gave a p53-positive nuclei, normalised [2, 13] of -0.135%.

In the case of Cc1ccc(NC(=O)CCCCCC(=O)Nc2ccccc2N)cc1, the nuclei count, normalised [1, 11] is reported as 111%, the nuclei count, normalised [1, 12] is reported as 104% and the p53-positive nuclei, normalised ([2]; concentration not given here) is reported as -0.139% (inactive). The p53-positive nuclei, normalised [2, 13] was -0.0721%.

— PubChem BioAssay AID1508601 (ICCB-Longwood Screening Facility, Harvard Medical School, 2020)
